Source: PubChem BioAssay (NCATS)
Values joined by “and” are separate entries in the source; they are usually repeats but may differ in a detail not shown here. Equal values may be shown once. Inconclusive results are not listed. Active and inactive are the calls of the source. Unless noted, the call rests on the fitted dose curve; in most records, active means well fitted activation curve with a large enough effect; inconclusive means small, poorly fitted or top-dose-only effect; inactive means no such curve, though single readings can be large or run the other way.

What follows are compounds tested against Cellular tumor antigen p53 (Homo sapiens) (UniProt P04637) (assay: Primary qHTS for small molecule compounds that upregulate eGFP-tagged delta133p53alpha (in N-terminal) cells. (AID 2060322; further: nearly all actives have a fitted effect of over 75% in size;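 on activation: 0% = DMSO vehicle and 100% = reference activator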)). Settings: NCI-H358 eGFP-delta133p53alpha fluorescence, 24 h; activation: stronger effect = higher value.
Cellular tumor antigen p53 (Homo sapiens), sequence (P04637 whole entry, looked up): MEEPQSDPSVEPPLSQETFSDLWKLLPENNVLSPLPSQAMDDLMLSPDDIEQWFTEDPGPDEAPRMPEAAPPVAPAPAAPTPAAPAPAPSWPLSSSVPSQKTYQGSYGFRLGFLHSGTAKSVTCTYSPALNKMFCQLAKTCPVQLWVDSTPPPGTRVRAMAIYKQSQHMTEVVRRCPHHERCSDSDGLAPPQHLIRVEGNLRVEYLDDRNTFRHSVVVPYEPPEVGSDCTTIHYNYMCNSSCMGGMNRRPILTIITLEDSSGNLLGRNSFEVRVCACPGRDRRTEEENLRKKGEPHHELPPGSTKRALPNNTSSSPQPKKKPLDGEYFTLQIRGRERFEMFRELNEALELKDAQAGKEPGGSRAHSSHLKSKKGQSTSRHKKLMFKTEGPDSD
Summary of the method: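 NCI-H358 cells pre-induced 24 h with 10 ng/ml doxycycline to express N-terminal eGFP-delta133p53alpha, then dosed 24 h at 37C without doxycycline; fixed, Hoechst-stained, GFP intensity by laser scanning cytometry, normalized to DMSO (0%) and 57.5 uM 5-azacytidine (100%).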
Potency means the concentration at half of the fitted maximal effect.

Q: With C[C@@]1(C(=O)O)CC[C@]2(C)CC[C@]3(C)C4=CC(=O)c5cc(O)c(O)cc5[C@]4(C)CC[C@@]3(C)[C@@H]2C1 as the compound, how does the activation read?
A: -19.1% (inactive)

Q: CO[C@@H]1[C@H](O)[C@@H](O[C@@H]2C[C@H]3CC[C@@H]4C(CC[C@]5(C)[C@@H](C6=CC(=O)OC6)CC[C@]45O)[C@@]3(C)[C@H](O)C2)O[C@H](C)[C@@H]1O (some centres not stated) was tested. Which Potency did it give?
A: 1040 nM (active)

Q: CC(N)[C@H](O)c1ccc(O)c(O)c1 (some centres not stated) was tested. Which activation did it give?
A: -12.2% (inactive)

Q: Which activation does the source give for C=CCN1CC[C@]23CCCCC2[C@H]1Cc1ccc(O)cc13 (some centres not stated) here?
A: -35.3% (inactive)

Q: How did the activation turn out when CN1C2CCC1CC(OC(c1ccccc1)c1ccccc1N)C2 (configuration not stated) was run?
A: -67.5% (inactive)

Q: COc1ccc2c(c1)C13CCCCC1C(C2)N(C)CC3 (configuration not stated) was tested. Which activation did it give?
A: -0.635% (inactive)

Q: Which activation does the source give for CCN1C[C@@]2(COC)C3[C@@H](OC)C4[C@@H]1C3([C@@H]1C[C@]3(O)[C@H](OC(=O)c5ccccc5)[C@@H]1[C@]4(OC(C)=O)[C@@H](O)[C@@H]3OC)[C@H](OC)C[C@H]2O here?
A: -12.5% (inactive)

Q: For COc1cc(C(O)CN)ccc1O (configuration not stated), which activation is on record?
A: -24.3% (inactive)

Q: With C#CCOC(=O)C1=CCCN(C)C1 as the compound, how does the activation read?
A: -28.1% (inactive)

Q: For Cn1c(CCCC(=O)O)nc2cc(N(CCCl)CCCl)ccc21, which activation is on record?
A: 27.7% (inactive) and 5.11% (inactive) and -16.6% (inactive)

Q: Which activation does the source give for CCS(=O)(=O)Nc1cccc(C(=C2CCCCC2)c2cnc[nH]2)c1 here?
A: -47% (inactive)

Q: Which activation does the source give for C[C@@H](N)Cc1cnc[nH]1 here?
A: 5.3% (inactive)

Q: For Cc1cc(C(=O)CN2CCCC2)c(C)n1-c1ccc(F)cc1, which activation is on record?
A: 10% (inactive) and -5.25% (inactive)

Q: Which activation does the source give for O=C(O)[C@@H]1CCN1 here?
A: -48.2% (inactive)

Q: For O=P1(N(CCCl)CCCl)NCCCO1 (configuration not stated), which activation is on record?
A: -25.4% (inactive) and -10.4% (inactive) and -10.6% (inactive)

Q: COc1ccc2[nH]c3c(c2c1)CCNC3 was tested. Which activation did it give?
A: -23.5% (inactive)

Q: CC(C)(C)c1o[nH]c(=O)c1CC(N)C(=O)O (configuration not stated) was tested. Which activation did it give?
A: -13.9% (inactive)

Q: Which activation does the source give for COc1ccc2c(c1)c(CCN(C)C)cn2S(=O)(=O)c1ccccc1 here?
A: 7.16% (inactive)

Q: With CCC(C)C1NC(=O)C(C(C)=O)=C1O (configuration not stated) as the compound, how does the activation read?
A: 13% (inactive)

Q: How did the activation turn out when COC(=O)N1CCN(C(=O)Cc2ccc(Cl)c(Cl)c2)C(CN2CCCC2)C1 (configuration not stated) was run?
A: 5.56% (inactive)

Q: CC1(C(=O)O)C2CCC(O2)C1(C)C(=O)O (configuration not stated) was tested. Which activation did it give?
A: -33.6% (inactive)

Q: How did the activation turn out when COc1ccc(C(=O)N2CCCC2=O)cc1 was run?
A: 27.7% (inactive) and -18.6% (inactive) and -9.06% (inactive)

Q: For O=c1[nH]c2ccccc2n1CCCN1CCC(n2c(=O)[nH]c3cc(Cl)ccc32)CC1, which activation is on record?
A: 22.2% (inactive) and -21.7% (inactive)

Q: COc1ccc2c(c1OC)C(=O)O[C@H]2[C@@H]1c2cc3c(cc2CCN1C)OCO3 was tested. Which activation did it give?
A: 9.21% (inactive) and -17.4% (inactive)

Q: NNC(=O)c1nn(Cc2ccc(Cl)cc2Cl)c2ccccc12 was tested. Which activation did it give?
A: 17% (inactive)

Q: CC(CCc1ccccc1)NC(C)C(O)c1ccc(O)cc1 (configuration not stated) was tested. Which activation did it give?
A: -7.34% (inactive) and 8.98% (inactive)

Q: C[N+]1(C)C2CCC1CC(OC(=O)C(CO)c1ccccc1)C2 (configuration not stated) was tested. Which activation did it give?
A: -2.46% (inactive) and -16.7% (inactive)

Q: How did the activation turn out when O=S(=O)(c1ccccc1F)N1CCOc2c(N3CCNCC3)cccc21 was run?
A: 9.07% (inactive)

Q: O=C(O)c1nn(Cc2ccc(Cl)cc2Cl)c2ccccc12 was tested. Which activation did it give?
A: 21.3% (inactive) and 19.8% (inactive) and -21.2% (inactive)

Q: COC[C@H]1OC(=O)c2coc3c2[C@@]1(C)C1=C(C3=O)C2CCC(=O)[C@@]2(C)C[C@H]1OC(C)=O (some centres not stated) was tested. Which activation did it give?
A: -11.7% (inactive)

Q: With O=C1C=CC(=O)C=C1 as the compound, how does the activation read?
A: 48.4% (inactive)

Q: Which activation does the source give for NC(CCP(=O)(O)O)C(=O)O (configuration not stated) here?
A: -26.8% (inactive)

Q: CCCN(CCC)[C@@H]1CCc2ccc3[nH]c(C#N)cc3c2C1 was tested. Which activation did it give?
A: 19.1% (inactive)

Q: For CC[C@@]1(O)C(=O)OCc2c1cc1n(c2=O)Cc2cc3ccccc3nc2-1, which Potency is on record?
A: 1090 nM (active)

Q: With CC(=O)c1c(O)c(C)c(O)c(Cc2c(O)c3c(c(C(=O)/C=C/c4ccccc4)c2O)OC(C)(C)C=C3)c1O as the compound, how does the activation read?
A: -54.1% (inactive)

Q: CC[C@@H](C(N)=O)N1CCCC1=O was tested. Which activation did it give?
A: 0.54% (inactive)

Q: Which activation does the source give for C[C@H](N)Cc1cccc(C(F)(F)F)c1 here?
A: -17% (inactive)

Q: For Cc1[nH]c2ccc(Cl)cc2c1CCN(C)C, which activation is on record?
A: -3.82% (inactive)

The compounds below were run against Aldehyde dehydrogenase, mitochondrial (Homo sapiens) (UniProt P05091) (assay: qHTS for Inhibitors of the Aldehyde Dehydrogenase Family (ALDH2) Validation screens (AID 2061302; active means well fitted inhibition curve with a large enough effect; title and protocol of this record describe different tests;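 on activity change, negative = inhibition: plate controls were DMSO vehicle for no effect and maximal DPI positive control response for full effect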)). Settings: ALDH inhibition qHTS; series mostly up to 42.6 µM; activity change, negative = inhibition: at the top concentration.

Q: For CC(N)[C@H](O)c1ccc(O)c(O)c1 (some centres not stated), which “activity change, negative = inhibition” value is on record?
A: -7.15% (inactive)

Q: For C=CCN1CC[C@]23CCCCC2[C@H]1Cc1ccc(O)cc13 (some centres not stated), which “activity change, negative = inhibition” value is on record?
A: 0.507% (inactive)

Q: How did the “activity change, negative = inhibition” value turn out when CN1C2CCC1CC(OC(c1ccccc1)c1ccccc1N)C2 (configuration not stated) was run?
A: -5.83% (inactive)

Q: For COc1ccc2c(c1)C13CCCCC1C(C2)N(C)CC3 (configuration not stated), which “activity change, negative = inhibition” value is on record?
A: -3.6% (inactive)

Q: Which “activity change, negative = inhibition” value does the source give for CCN1C[C@@]2(COC)C3[C@@H](OC)C4[C@@H]1C3([C@@H]1C[C@]3(O)[C@H](OC(=O)c5ccccc5)[C@@H]1[C@]4(OC(C)=O)[C@@H](O)[C@@H]3OC)[C@H](OC)C[C@H]2O here?
A: 8.67% (inactive)

Q: COc1cc(C(O)CN)ccc1O (configuration not stated) was tested. Which “activity change, negative = inhibition” value did it give?
A: -9.2% (inactive)

Q: C#CCOC(=O)C1=CCCN(C)C1 was tested. Which “activity change, negative = inhibition” value did it give?
A: 0.955% (inactive)

Q: For Cn1c(CCCC(=O)O)nc2cc(N(CCCl)CCCl)ccc21, which “activity change, negative = inhibition” value is on record?
A: -11.9% (inactive)

Q: Which “activity change, negative = inhibition” value does the source give for CCS(=O)(=O)Nc1cccc(C(=C2CCCCC2)c2cnc[nH]2)c1 here?
A: -1.44% (inactive)

Q: Which “activity change, negative = inhibition” value does the source give for C[C@@H](N)Cc1cnc[nH]1 here?
A: 6.1% (inactive)

Q: For O=C(O)[C@@H]1CCN1, which “activity change, negative = inhibition” value is on record?
A: -5.49% (inactive)

Q: With O=P1(N(CCCl)CCCl)NCCCO1 (configuration not stated) as the compound, how does the “activity change, negative = inhibition” value read?
A: -15.8% (inactive)

Q: COc1ccc2[nH]c3c(c2c1)CCNC3 was tested. Which “activity change, negative = inhibition” value did it give?
A: -7.98% (inactive)

Q: With CC(C)(C)c1o[nH]c(=O)c1CC(N)C(=O)O (configuration not stated) as the compound, how does the “activity change, negative = inhibition” value read?
A: 4.72% (inactive)

Q: Which “activity change, negative = inhibition” value does the source give for COC(=O)N1CCN(C(=O)Cc2ccc(Cl)c(Cl)c2)C(CN2CCCC2)C1 (configuration not stated) here?
A: -0.654% (inactive)

Q: CC1(C(=O)O)C2CCC(O2)C1(C)C(=O)O (configuration not stated) was tested. Which “activity change, negative = inhibition” value did it give?
A: 0.673% (inactive)

Q: For COc1ccc(C(=O)N2CCCC2=O)cc1, which “activity change, negative = inhibition” value is on record?
A: 0.785% (inactive)

Q: With O=c1[nH]c2ccccc2n1CCCN1CCC(n2c(=O)[nH]c3cc(Cl)ccc32)CC1 as the compound, how does the “activity change, negative = inhibition” value read?
A: -13% (inactive)

Q: With COc1ccc2c(c1OC)C(=O)O[C@H]2[C@@H]1c2cc3c(cc2CCN1C)OCO3 as the compound, how does the “activity change, negative = inhibition” value read?
A: -4.41% (inactive)

Q: Which “activity change, negative = inhibition” value does the source give for CC(CCc1ccccc1)NC(C)C(O)c1ccc(O)cc1 (configuration not stated) here?
A: 7.49% (inactive)

Q: For C[N+]1(C)C2CCC1CC(OC(=O)C(CO)c1ccccc1)C2 (configuration not stated), which Potency is on record?
A: inactive

Q: With O=C(O)c1nn(Cc2ccc(Cl)cc2Cl)c2ccccc12 as the compound, how does the “activity change, negative = inhibition” value read?
A: -9.35% (inactive)

Q: Which “activity change, negative = inhibition” value does the source give for COC[C@H]1OC(=O)c2coc3c2[C@@]1(C)C1=C(C3=O)C2CCC(=O)[C@@]2(C)C[C@H]1OC(C)=O (some centres not stated) here?
A: -18% (inactive)

Q: With O=C1C=CC(=O)C=C1 as the compound, how does the “activity change, negative = inhibition” value read?
A: 3.92% (inactive)

Q: Which “activity change, negative = inhibition” value does the source give for NC(CCP(=O)(O)O)C(=O)O (configuration not stated) here?
A: 8% (inactive)

Q: How did the “activity change, negative = inhibition” value turn out when CC[C@@]1(O)C(=O)OCc2c1cc1n(c2=O)Cc2cc3ccccc3nc2-1 was run?
A: -14.1% (inactive)

Q: CC(=O)c1c(O)c(C)c(O)c(Cc2c(O)c3c(c(C(=O)/C=C/c4ccccc4)c2O)OC(C)(C)C=C3)c1O was tested. Which Potency did it give?
A: 8910 nM (active)

Q: For CC[C@@H](C(N)=O)N1CCCC1=O, which “activity change, negative = inhibition” value is on record?
A: -2.1% (inactive)

Q: For C[C@H](N)Cc1cccc(C(F)(F)F)c1, which “activity change, negative = inhibition” value is on record?
A: -17.6% (inactive)
